# Source: PubChem BioAssay
# AHR activator – human AHR activation; AHR-responsive luciferase reporter cells, luminescence; activation, % at 5 µM; actives 2.5% (n = 320,000); in the data active = activation above about 47%;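 note: 0% = vehicle wells and 100% = reference agonist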
# DAX1 inh-1 – inhibitors of DAX1 repression of SF-1 activated StAR promoter. HEK293T StAR-luciferase reporter, SF-1/DAX-1 repression relief. inhibition, % at 6.8 µM. actives 1.1% (n = 370,000);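 active = inhibition above the mean over all tested compounds plus 3 SD, cut at about 3.6% in these data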;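 note: 0% = DAX-1 cells with DMSO and 100% = cells lacking DAX-1 with DMSO; higher inhibition means more luminescence from relief of DAX-1 repression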
# hcDAF-12 act – activates DAF-12 receptor from parasite H. contortus; HEK293 hcDAF-12 lit1-tk-luc reporter, luminescence; 0% DMSO, 100% Δ7-dafachronic acid; activation, % at 6.8 µM; actives 1.4% (n = 370,000); AID 652067;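 active = activation above the mean of all tested compounds plus 3 SD, cut at about 5.5% in these data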;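 note: 100% = response to 3 µM Δ7-dafachronic acid high control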
# DAX1 inh-2 – inhibits human nuclear receptor DAX1 | inhibition, % at 6.75 µM | P51843 | actives 0.99% (n = 340,000) | HEK293 Gal4-DAX1 luciferase reporter, luminescence | AID 504766;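 active = inhibition above the mean over all tested compounds plus 3 SD, cut at about 4.2% in these data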;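 note: 0% = DAX1-transfected cells with DMSO and 100% = empty-vector control cells with DMSO; inhibition shows as a rise in luminescence from relieved DAX1 repression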
# ssDAF12 agonist – activators of S. stercoralis DAF-12 nuclear receptor; actives 1% (n = 370,000); HEK293 ssDAF-12/GRIP1 lit1-tk-luc reporter, luminescence; % of 3 µM dafachronic acid response; activation, % at 6.8 µM;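 active = activation above the mean over all tested compounds plus 3 SD, cut at about 0.9% in these data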;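 note: 0% = DMSO-only wells and 100% = 3 µM delta7-dafachronic acid wells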
# hgDAF12 agonist – agonists of H. glycines DAF-12 nuclear receptor | HEK293 GAL4-hgDAF12 UAS-luciferase reporter, agonist luminescence; normalized to butyrate control | activation, % at 6.8 µM | actives 1.8% (n = 370,000);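 active = activation above a cutoff set at the mean of all screened compounds plus 3 SD, cut at about 10% in these data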;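 note: 0% = DMSO wells and 100% = sodium butyrate wells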
# AHR act confirm – confirmation of human aryl hydrocarbon receptor activators. shares compounds with AHR activator. human cells, AHR-responsive luciferase reporter, luminescence. activation, % at 9 µM. actives 87% (n = 2,300). AID 2845; in the data active = activation above about 49%;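 note: HepG2 hepatoma cells carrying a DRE-driven firefly luciferase reporter; 0% = vehicle wells and 100% = reference agonist wells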
# PXR counter – activates human PXR in AHR activator counter-screen; shares compounds with AHR activator; cell-based PXR reporter, luciferase luminescence; activation, % at 11.6 µM; actives 88% (n = 2,300); in the data active = activation above about 11%;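 note: human hepatoma DPX-2 cells expressing full-length human PXR; 0% = DMSO and 100% = reference agonist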
# * marks the source's active call; other numbers are inactive results; . = no result shown. Hits are enriched below; roughly 5.7% of the tested compounds scored in any of these assays.
SMILES,AHR activator,DAX1 inh-1,hcDAF-12 act,DAX1 inh-2,ssDAF12 agonist,hgDAF12 agonist,AHR act confirm,PXR counter
C=CC[C@@H](Cc1ccc(F)cc1)C(=O)OC[C@H]1CCCN1C(=O)[C@@H](CC=C)CC(=O)N[C@@H](CO)Cc1ccccc1,-1,-2,-2,-2,-1,-3,.,.
Cc1ccc(NC(=O)NCc2ccc3c(c2)OCO3)cc1C,3,2,1,0,-1,7,.,.
Cc1ccnc(Nc2nc(-c3ccc(Cl)cc3)cs2)c1,137*,1,2,1,-1,7,97*,32*
N=C(N)N=Nc1c(O)[nH]c2ccc(Br)cc12,93*,0,0,0,-1,-3,88*,28*
Cc1ccccc1C(=O)NC(=S)NCCc1ccccc1,86*,1,1,-1,-1,0,104*,27*
Cc1cc(-c2nnc(CCC(=O)NCC(C)c3ccccc3)o2)no1 (centres undefined),6,1,-1,1,0,-1,.,.
Cn1c(/C=C/c2cccc([N+](=O)[O-])c2)nc2ccccc2c1=O,93*,-1,-1,1,-1,0,0,12*
CN(C)c1cccc(C(=O)n2cc(C(=O)c3cc(F)ccc3O)cn2)c1,86*,1,0,0,-1,9,30,20*
COc1ccc2nc(NC(=O)c3ccccc3O)sc2c1,130*,3,2,0,0,8,18,33*
COc1ccc(OC)c(NC(=O)c2ccc3nc(-c4ccccc4)c(-c4ccccc4)nc3c2)c1,3,.,.,.,.,.,.,.
Cc1ccc2[nH]c(CNC(=O)c3ccccc3F)cc2c1,19,0,3,3,-1,2,.,.
Cc1cccc(C2c3[nH]c4ccccc4c3CCN2C(=O)Cc2nc(-c3ccccc3)n[nH]2)n1 (centres undefined),22,0,2,0,0,-1,.,.
Cc1cc(S(=O)(=O)NCC2CCCO2)c(C)cc1Br (centres undefined),0,0,-1,0,-1,-2,.,.
COc1ccc(NC(=O)c2cc(=O)[nH]c3ccccc23)cc1,100*,1,0,0,-1,2,108*,20*
Cn1cc(/C=C2\SC(=S)N(N3CCOCC3)C2=O)c2ccccc21,107*,0,-2,4,-1,-1,6,6
Nc1nc(N)c2cc(Sc3ccc4ccccc4c3)ccc2n1,-2,-2,-3,.,-2,-5,.,.
O=C1[C@H](Cc2ccccc2)NCCCC[C@H](c2ccc(Cl)cc2)N1Cc1ccc(Cl)cc1,.,0,0,0,-1,1,.,.
Cc1occc1C(=O)NNC(=O)C1CCCCC1,1,0,0,0,-1,0,.,.
COc1ccc(Cc2nnc(NC(=O)c3cc(OC)cc(OC)c3)s2)cc1,82*,0,0,1,-1,0,76*,12*
CC(OC(=O)c1cc(O)c2ccccc2c1O)C(=O)Nc1ccc(C(N)=O)cc1 (centres undefined),103*,-2,4,1,1.4*,1,78*,19*
COc1ccc(/C=N/NC(=O)c2nc(Cl)c(Cl)c(N)c2Cl)cc1COc1ccc(F)cc1F,84*,-1,5,0,1,2,97*,60*
COc1ccc(NC(=O)CN(C)C(=O)CSCC(=O)Nc2ccc(C)cc2)cc1,1,1,0,0,-1,1,.,.
C=CCn1c(SCCN2CCCCC2)nc2c1c(=O)[nH]c(=O)n2C,2,1,-2,0,-1,-2,.,.
COc1cccc(C=Nc2ccc3c(c2)OCCO3)c1O,5,.,.,-2,.,.,.,.
N=C1C(c2nc3ccccc3[nH]2)=C(O)CN1c1ccc(F)cc1,0,0,0,0,-1,4,.,.
NC(=S)N/N=C\c1ccc(-c2cccc(Cl)c2Cl)o1,107*,-1,3,0,-1,4,110*,26*
COc1cccc(CC(NC(C)=O)C(=O)NC2CCN(c3c4c(nc5ncnn35)CCC4)CC2)c1OC (centres undefined),-3,.,.,.,.,.,.,.
O=c1[nH]nc(-c2ccc(F)cc2)cc1-c1ccccc1,.,0,-2,-1,-2,-3,.,.
